Only some compounds are listed: those with a hit (about 10% of all), similar ones and a draw of the others.
FLuc inh – Firefly luciferase inhibition profiling of diverse chemical library using quantitative high-throughput screening; purified P. pyralis luciferase, luminescence, biochemical; Potency, µM (series often up to 115 µM), actives largely listed as inhibitors; Luciferin 4-monooxygenase (Photinus pyralis), P08659; AID 1347043, 2019; actives 2.5% (n = 76,000); note: % is set by controls: 0 for no effect and ±100 for the full control effect; nearly all actives have a fitted effect of over 65% in size
Target sequence (P08659 whole entry, looked up): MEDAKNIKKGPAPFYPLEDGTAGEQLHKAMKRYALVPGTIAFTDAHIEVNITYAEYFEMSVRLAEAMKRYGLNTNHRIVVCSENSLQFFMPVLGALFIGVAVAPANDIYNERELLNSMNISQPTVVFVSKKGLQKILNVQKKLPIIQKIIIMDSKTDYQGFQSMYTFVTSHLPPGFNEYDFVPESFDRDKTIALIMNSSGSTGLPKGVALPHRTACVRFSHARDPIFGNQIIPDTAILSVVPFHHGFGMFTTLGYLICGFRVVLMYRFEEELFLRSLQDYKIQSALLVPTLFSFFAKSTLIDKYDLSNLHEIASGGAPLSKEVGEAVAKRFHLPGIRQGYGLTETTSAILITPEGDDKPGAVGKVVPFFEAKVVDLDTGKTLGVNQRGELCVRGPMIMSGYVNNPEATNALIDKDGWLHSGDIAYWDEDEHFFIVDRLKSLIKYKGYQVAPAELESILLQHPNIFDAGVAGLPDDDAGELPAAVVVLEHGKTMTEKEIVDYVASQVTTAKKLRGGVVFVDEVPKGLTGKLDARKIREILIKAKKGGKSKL
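Luminescence read by CCD imaging after purified firefly luciferase (10nM final) was added to substrate buffer holding 10uM D-luciferin and 10uM ATP, pH 7.5, pre-dosed with compound.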
HEK293 tox – Cytotoxic Profiling in HEK 293 Cell Line of Diverse Libraries Using Quantitative High-Throughput Screening; AID 1345083, 2018; HEK 293 viability, ATP luminescence (CellTiter-Glo), 48-72 h; Potency, µM (top dose mostly 115 µM), inactives show at the top dose activity change, negative = cytotoxicity, most hits filed as inhibitors; actives 6.6% (n = 94,000); note: % is set by controls: 0 for no effect and ±100 for the full control effect; nearly all actives have a fitted effect of over 60% in size
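Cells seeded first (HEK 293, 250 cells/well), then compound added by pintool. Incubation ran 48 or 72 hr at 37 degree Celsius. CellTiter-Glo was added and luminescence imaged after 10 min at room temperature.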
GPT2 inh – Primary qHTS assay for inhibitors of Glutamate pyruvate transaminase 2 (GPT2). Potency, µM (titrated, usually from 57.7 µM), for inactives: top-dose activity change, negative = inhibition, hits mostly inhibitors. actives 0.25% (n = 100,000). Alanine aminotransferase 2 (Homo sapiens), Q8TD30. Recombinant GPT2, coupled pyruvate oxidase/HRP Amplex Red fluorescence. AID 1671188, 2021; note: % is set by controls: 0 for no effect and ±100 for the full control effect; nearly all actives have a fitted effect of over 60% in size
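Inhibition is scored from Amplex Red fluorescence generated when pyruvate oxidase and HRP act on pyruvate released by GPT2. Reactions contain 10ng/uL enzyme, 250uM a-KG and 2mM L-alanine and run 30 min at room temperature.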
NPR1 antag – Natriuretic polypeptide receptor (hNpr1) antagonism - Primary qHTS. Atrial natriuretic peptide receptor 1 (Homo sapiens), P16066. HEK293 hNpr1 GloSensor cGMP, ANP-stimulated luminescence. Potency, µM (top dose mostly 46.3 µM), for the others: top-dose activity change, negative = inhibition, actives largely listed as inhibitors. actives 1.6% (n = 76,000); calls by dose curve; note: % is set by controls: 0 for no effect and ±100 for the full control effect; nearly all actives have a fitted effect of over 60% in size
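HEK293 cells stably expressing human Npr1 and cGMP GloSensor pGS-40F, loaded 2 h with 2% GloSensor reagent, given compound 30 min at room temperature. Luminescence read before and 20 min after 0.1 nM hNppA.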
3T3 cytotox – Cytotoxic Profiling in NIH 3T3 Cell Line of Diverse Libraries Using Quantitative High-Throughput Screening | actives 4.3% (n = 94,000) | Potency, µM (titrated, usually from 96.7 µM), inactives show at the highest dose activity change, negative = cytotoxicity, usual class: inhibitors | NIH 3T3 viability, CellTiter-Glo ATP luminescence, 48-72 h; note: % is set by controls: 0 for no effect and ±100 for the full control effect; nearly all actives have a fitted effect of over 55% in size
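Cytotoxicity was measured by CellTiter-Glo ATP luminescence after 48 or 72 h compound exposure at 37 °C. Mouse NIH 3T3 fibroblasts were seeded at 400 cells/well and dosed by 23 nL pin transfer.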
NPR1 antag cnf – Natriuretic polypeptide receptor (hNpr1) antagonism - Confirmation. AID 1347044, 2019. actives 76% (n = 1,400). shares compounds with NPR1 antag. Potency, µM (series often up to 57.6 µM), for inactives: at the top dose activity change, negative = inhibition, actives largely listed as inhibitors. HEK293 hNpr1 cGMP GloSensor luminescence, ANP-stimulated; calls by dose curve; note: nearly all actives have a fitted effect of over 70% in size
NPR2 antag – Natriuretic polypeptide receptor (hNpr2) antagonism - Subtype selectivity assay; shares compounds with NPR1 antag; HEK293 hNpr2 GloSensor cGMP luminescence, CNP-stimulated; Potency, µM (highest dose often 57.6 µM), for inactives: top-dose activity change, negative = inhibition, usual class: inhibitors; actives 67% (n = 1,400); calls by dose curve; note: nearly all actives have a fitted effect of over 70% in size
FLuc inh counter – Natriuretic polypeptide receptor (hNpr1) antagonism - Confirmation firefly luciferase (FLuc) inhibition counterscreen; shares compounds with NPR1 antag; purified FLuc enzyme, luminescence, Km substrate; actives 0.7% (n = 1,400); AID 1347047, 2019; Potency, µM (top dose mostly 57.6 µM), for the others: top-dose activity change, negative = inhibition, most hits filed as inhibitors; note: 0% is about no effect
GloSensor ctrl – Natriuretic polypeptide receptor (hNpr1) antagonism - Counterscreen GloSensor control cell line. actives 69% (n = 1,400). AID 1347051, 2019. HEK293 GloSensor cGMP, SNP-stimulated, luminescence. Potency, µM (series often up to 57.6 µM), inactives show at the highest dose activity change, negative = inhibition, actives largely listed as inhibitors. shares compounds with NPR1 antag; calls by dose curve; note: % is set by controls: 0 for no effect and ±100 for the full control effect; nearly all actives have a fitted effect of over 70% in size
The depositor's hits bear a star; i = inactive; ? = inconclusive; / = no result given; [ ] = another dose, or the depositor's remark. Unless noted, calls come from the whole dose curve; as a rule, active = well fitted curve in the direction sought with a large enough effect; inconclusive = small, poorly fitted or top-dose-only effect, or another doubt; inactive = no such curve, though single readings can be large; an effect the other way counts as inactive or inconclusive. Potency is the fitted concentration of half-maximal effect.

SMILES | FLuc inh | HEK293 tox | GPT2 inh | NPR1 antag | 3T3 cytotox | NPR1 antag cnf | NPR2 antag | FLuc inh counter | GloSensor ctrl
O=C(C1CCCN1C(=O)Cc1ccccn1)N1CCC(N2Cc3ccccc3C2=O)CC1 (centres undefined) | / | -20% | i | / | -12% | / | / | / | /
CSCCNC(=O)C1CCCN(c2nccc(Nc3ccc(C)cc3)n2)C1 (centres undefined) | / | ? | 0% | / | ? | / | / | / | /
O=C(c1cc(F)ccc1F)N1CCC(Cc2nc(-c3cnccn3)no2)CC1 | i | 3% | -7% | 7% | -10% | / | / | / | /
Cc1nn2c(c1-c1ccccc1-c1ccccc1)N(Cc1ccccc1)CCC2 | i | ? | 0%[88.5 µM] | 14µM* | 13µM* | 6.3µM* | 8.9µM* | -8%[86.2 µM] | 4µM*
CN(C)CCNC(=O)c1nc2nc(-c3ccccc3)c(-c3ccc(O)c(F)c3)cc2n1C | i | 71µM* | 0%[88.5 µM] | 22µM* | 45µM* | 35µM* | 20µM* | 2%[86.2 µM] | -8%[86.2 µM]
OC1CC(c2cc(N3CCC(Cc4noc(C5CC5)n4)CC3)ncn2)C1 (centres undefined) | i | -52% | ? | 0.79µM* | ? | 0.86µM* | 1.2µM* | 1% | 0.77µM*
COC(=O)CNC(=O)c1nc(-c2ccccc2)c2ccccn12 | i | ? | i | -8%[70.6 µM] | ? | / | / | / | /
CC1=C(C(=O)OC(C)C)C(c2ccccc2Cl)N2C(CC(=O)N3CCOCC3)=CSC2=N1 (centres undefined) | i | ? | -13% | 14µM* | -31% | ? | ? | 2% | ?
Cc1ccsc1C(=O)N1CCC2(CC1)CC(N(Cc1ccc(F)cc1)C1CC1)CCO2 (centres undefined) | i | ? | i | -25% | ? | / | / | / | /
CCc1cc(N2CCOC(c3ccc4cc(OC)ccc4c3)C2)nc(C)n1 (centres undefined) | i | 35µM* | 0% | 11µM* | ? | 22µM* | 22µM* | ? | 17µM*
Cc1ccc(CNC(=O)N2CCC(Cc3ccc(C(=O)NC4CC4)cc3)CC2)cc1 | i | ? | -10% | ? | ? | ? | ? | 0% | ?
O=C1NCCCCCCN(Cc2ccncc2)[C@@H]2CN(C(=O)C3(c4ccccc4)CC3)CC[C@@H]12 | i | -1% | i | -6% | -13% | / | / | / | /
CC(C)c1ccc(CC(=O)N2CCCc3ncc(C(=O)Nc4cccc(Cl)c4)cc32)cc1 | i | 25µM* | 3% | 11µM* | ? | 15µM* | 17µM* | 0% | 22µM*
CCOc1ccccc1CN1CCCC(c2nc(-c3cccnc3)no2)CCNC(=O)CC1 (centres undefined) | i | ? | -5% | -3% | ? | / | / | / | /
COc1ccc(CCC(=O)N2CCC(Cc3nc(-c4ccc(OC)cc4)no3)CC2)cc1 | i | ? | i | 11µM* | ? | 17µM* | 17µM* | 0% | 12µM*
CCN(Cc1ccccc1)C(=O)CCC1CCN(S(=O)(=O)c2ccccc2)CC1 | i | ? | 1% | -21% | 28µM* | ? | -20% | -2% | -13%
O=C(CCCc1ccccc1)N1CCC(Cc2nc(-c3ccc(F)cc3)no2)CC1 | i | ? | i | 7.9µM* | ? | 11µM* | 12µM* | 3% | 11µM*
O=C(NCc1ccc(Cl)cc1)c1cn2cc(-c3ccc(C(F)(F)F)cc3)sc2n1 | / | -4% | 3% | / | -10% | / | / | / | /
Cc1ccc(OCC(=O)N2CCC(Cc3nc(-c4ccccc4)no3)CC2)cc1 | i | 40µM* | i | 13µM* | ? | 15µM* | 15µM* | 26% | 12µM*
c1cncc(COc2cc3c(cn2)NCCN(Cc2ccc4[nH]ccc4c2)C3)c1 | i | ? | i | 8.9µM* | ? | 20µM* | 22µM* | 1%[86.2 µM] | 20µM*
O=C(NC1CCN(Cc2ccccc2)CC1)c1cc2n(n1)CC(c1ccc3c(c1)OCO3)OC2 (centres undefined) | i | ? | i | 13µM* | ? | 22µM* | 22µM* | -1% | 17µM*
O=C(N[C@@H]1CN(C(=O)Nc2ccccc2)CCC[C@H]1O)c1ccc(O)cc1 | ? | -2%[172 µM] | i | -3%[70.6 µM] | -21%[138 µM] | / | / | / | /
Cc1nn(-c2ccc(C(C)(C)C)cc2)c(C)c1[C@@H]1C=C[C@@H](NC(=O)CC(C)(C)CC(=O)O)C1 | ? | i | i | 1% | ? | / | / | / | /
CC(C)c1ccc(CC(=O)N2CCCc3ncc(C(=O)Nc4ccccn4)cc32)cc1 | i | 32µM* | -6%[88.5 µM] | 20µM* | 100µM* | 11µM* | 18µM* | -1%[86.2 µM] | 11µM*
O=C(Nc1ccc(F)cc1)c1ccc2cc[nH]c2n1 | / | ? | 2%[88.5 µM] | / | ? | 25µM* | 31µM* | 0.89µM* | 25µM*
COc1ccc(Nc2ccnc(N3CCCC(C(=O)NCc4cccc(Cl)c4)C3)n2)cc1 (centres undefined) | / | ? | i | / | ? | / | / | / | /
Cc1ccc(C2Cn3nnc(C(=O)N4CCC(C(=O)NC5CCN(C)CC5)CC4)c3CO2)cc1 (centres undefined) | ? | -4% | i | -2% | i | / | / | / | /
Cc1nn(-c2ccccn2)c(C)c1[C@@H]1C=C[C@@H](NC(=O)c2cccs2)C1 | ? | ? | 1%[88.5 µM] | -2%[70.6 µM] | ? | / | / | / | /

Assay outcomes: PubChem BioAssay, National Center for Advancing Translational Sciences (NCATS)
